These results are taken from ChEMBL document CHEMBL3433997, “St. Jude Leishmania screening dataset” (2016).

For one experiment, the target named is Solute carrier family 2, facilitated glucose transporter member 1 (Homo sapiens) (UniProt P11166). The experiment can be described thus: ST_JUDE_LEISH: Cytotoxicity at 2uM final concentration against transgenic Leishmania Mexicana promastigotes LmGLUT1 that are glucose transport deficient and complemented with the human glucose transporter GLUT1. Activity is measured by DNA content using SYBR green in vitro. The format is functional.
Solute carrier family 2, facilitated glucose transporter member 1 (Homo sapiens), sequence (P11166 whole entry): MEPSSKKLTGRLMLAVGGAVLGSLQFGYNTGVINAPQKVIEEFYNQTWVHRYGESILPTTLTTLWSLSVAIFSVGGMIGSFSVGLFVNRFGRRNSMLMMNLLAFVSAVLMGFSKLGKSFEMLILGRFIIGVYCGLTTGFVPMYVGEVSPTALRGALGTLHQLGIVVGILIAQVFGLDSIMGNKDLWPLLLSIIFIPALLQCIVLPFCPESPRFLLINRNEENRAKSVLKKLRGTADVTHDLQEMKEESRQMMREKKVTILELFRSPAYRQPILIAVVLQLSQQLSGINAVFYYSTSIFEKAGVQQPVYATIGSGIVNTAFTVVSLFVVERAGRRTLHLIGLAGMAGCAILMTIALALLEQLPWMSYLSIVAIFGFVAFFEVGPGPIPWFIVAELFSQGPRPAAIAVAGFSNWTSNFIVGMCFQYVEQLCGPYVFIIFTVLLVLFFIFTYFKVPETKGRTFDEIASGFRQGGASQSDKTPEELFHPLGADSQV
A word on the inhibition: it is the relative decrease from the control value, in per cent. As for `Oc1ccc(CCNc2nc(N/N=C/C=C/c3ccc(Cl)cc3)nc(N3CCNCC3)n2)cc1`, the inhibition turned out to be 0.83%.
Same read-out and setting: the value for `CCc1ccc(CN2CCCCC(NC(=O)c3cc(-c4ccccc4F)cs3)C2)cc1` (stereo not given) was -2.71%; that for `CC(C)(C)n1nnnc1C(c1cccnc1)N(Cc1ccccc1)Cc1ccc(Cl)cc1` (stereo not given) was 2.8%; that for `COc1cc(Cc2cnc(N)nc2N)cc(OCCCS(=O)(=O)O)c1OC` was 4.25%.
Same read-out and setting: as for `NC12CC3CC(CC(C3)C1)C2`, the figure is 5.47%; as for `CCN(CCCNc1nc(=S)[nH]c2cc(OC)c(OC)cc12)c1ccccc1`, -0.4%.
On to `O=C(NCCc1cccc(F)c1)c1cc(Br)cc(N2CCN(c3ccncc3)CC2)c1`, for which the inhibition was 6.76%.
As for `CCCOc1ccc2ccccc2c1CNCCCCCCNCc1c(OCCC)ccc2ccccc12`, the inhibition is 2.66%.
For the compound `Cc1cc(N[C@@H](CC(C)C)C(=O)NCc2cccc(F)c2)nc(NCCc2ccc(F)cc2)n1`, the inhibition stood at 4.5%.
The same measure, in the same setting: the value for `Cc1ccc(C2(C)CN(CCCOc3cccc(-c4ccc(C(=O)NC(C)C)cc4)c3)CCO2)cc1` (stereo not given) was 0.12%; that for `CCCS(=O)(=O)c1nc(S(=O)(=O)c2ccc(Cl)cc2)c(N2CCCCC2)s1` was 0.14%.
Same read-out and setting: the value for `O=C(/C=C/c1ccc(Cl)c(Cl)c1)NCCCCCN1CCC(NC(=O)Nc2ccc(Br)cc2)CC1` was -0.66%; that for `CCCCNCc1ccc(-c2nc(CN(CCCN3CCN(C)CC3)C(=O)Nc3cccc(Cl)c3)cs2)cc1` was 5.24%.
On to `O=C(Nc1ccc(OC2CCN(Cc3ccccc3)CC2)c(Cl)c1)c1ccsc1`, for which the inhibition was found to be 2.2%.
Still for that read-out and setting: as for `c1ccc(C23NC(=Nc4nc5ccccc5[nH]4)NC2(c2ccccc2)NC(=Nc2nc4ccccc4[nH]2)N3)cc1` (stereo not given), the figure is 3.64%; as for `CC(CCCCCC(=O)Nc1ccc(CC(C)NCCc2cccc(Cl)c2)cc1)NCCc1cccc(Cl)c1` (stereo not given), 12.9%; as for `Cc1ccc(-c2ccc3c(c2)C=C(C(=O)NC2CCN(CCNC(=O)c4cccc(C(F)(F)F)c4)CC2)CCC3)cc1`, 5.7%.
Same read-out and setting: as for `COc1ccc2ncc(F)c([C@@H](O)CN3CCC(NCc4cc5c(cn4)OCS5)CC3)c2c1`, the figure is 5.71%.
On the same count and under the same terms, as for `CC(CN(C)C)C(=O)Nc1ccc(-c2cccc(-c3nc4cc(C(F)(F)F)ccc4[nH]3)c2)cc1` (stereo not given), the figure is 1.9%.
Regarding `CCCc1cc(OC)c(CC2c3cc(O)c(Cl)cc3C(c3ccccc3)CN2C)cc1OC` (stereo not given), the inhibition worked out at 7.84%.
The same measure, in the same setting: as for `COc1cc(Cc2c(C)nc3nc(N)nc(N)c3c2C)c(Br)c(OC)c1OC`, the figure is 5.54%; as for `NC(=O)c1ccsc1NC(=O)CNC(c1ccccc1)c1ccccc1`, 2.02%.
On the same count and under the same terms, as for `COc1cc2nc(NCc3ccc(S(N)(=O)=O)cc3)nc(Nc3ccc(Oc4ccccc4)cc3)c2cc1OC`, the figure is 4.15%; as for `Fc1ccc2[nH]c(-c3cccc(-c4cccc(CNCc5cnn(-c6ccccc6)n5)c4)c3)nc2c1`, 6.56%; as for `N=C(Cc1ccc(Cl)cc1)NCCN1CCCCCC1`, 5.13%.
The same measure, in the same setting: as for `Cc1cccc2nc(-c3ccc(-c4cccc(C(=O)N5CCCCC5C(C)O)c4)s3)[nH]c12` (stereo not given), the figure is 1.3%.
For `COc1cccc(-c2ccc3c(-c4ccc(F)cc4)cnc(N)c3c2)c1`, the inhibition amounted to 5.2%.
On the same count and under the same terms, the value for `CN1CCCc2ccc(NC(=O)Nc3ccc(Cl)c(Cl)c3)cc2C1` was -0.95%.
The same measure, in the same setting: as for `CCCc1cc(Cc2cnc(N)nc2N)ccc1OCCCCCC(=O)OCC`, the figure is 1.31%; as for `Cc1cccc2nc(-c3ccc(-c4cccc(CN5CCCCC5)c4)s3)[nH]c12`, 5.63%.
Same read-out and setting: as for `COc1ccc2nccc(N3CCC(NCCNS(=O)(=O)c4ccc5c(c4)NC(=O)CS5)C3)c2n1` (stereo not given), the figure is -1.11%; as for `CN(C)CCN(C)Cc1nc(-c2ccc3c(Nc4ccc(Oc5ccccc5)cc4)ccnc3c2)cs1`, 2.99%; as for `CCN1C(c2ccc(Cl)cc2)C(CNCc2ccccc2O)CC1(C)CO` (stereo not given), 8.9%.
On to `COc1ccc(NC(=O)[C@H](Cc2ccccc2)Nc2cc(C)nc(NCCc3ccccc3OC)n2)cc1`, for which the inhibition is -0.03%.
Still for that read-out and setting: as for `COc1cc(-n2cnc3cc(-c4ccc([N+](=O)[O-])cc4)sc3c2=O)ccc1OCCN1CCCC1`, the figure is 19.5%; as for `CC(=O)c1ccc2nc[nH]c(=O)c2c1`, 99.2%; as for `CN(C)CCCN(C)C(=O)c1cc2cc(-c3ccccc3)ccc2n1S(=O)(=O)c1ccccc1`, 5.31%.
Same read-out and setting: as for `COc1c(C2CCN(CCCCNC(=O)c3ccc(C)c(-c4ccc(C(F)(F)F)cc4)c3)CC2)ccc2c1CCCC2`, the figure is -1.99%.
Still for that read-out and setting: the value for `O=c1[nH]c2ccc(Nc3nccc(NCCc4ccccc4)n3)cc2[nH]1` was 1.91%.
`CCN(C)C(=O)n1ncc2c3c(N)nc(N)nc3ccc21`: the inhibition was determined as 3.44%.

For a further experiment, the target named is Hexose transporter 1 (Plasmodium falciparum) (UniProt O97467). The experiment can be described thus: ST_JUDE_LEISH: Cytotoxicity at 2uM final concentration against transgenic Leishmania Mexicana promastigotes LmPfHT that are glucose transport deficient and complemented with the Plasmodium falciparum hexose transporter. Activity is measured by DNA content using SYBR green in vitro. The format is functional.
With `Oc1ccc(CCNc2nc(N/N=C/C=C/c3ccc(Cl)cc3)nc(N3CCNCC3)n2)cc1`, the inhibition is 1.74%.
Same read-out and setting: the value for `CCc1ccc(CN2CCCCC(NC(=O)c3cc(-c4ccccc4F)cs3)C2)cc1` (stereo not given) was -0.89%; that for `CC(C)(C)n1nnnc1C(c1cccnc1)N(Cc1ccccc1)Cc1ccc(Cl)cc1` (stereo not given) was 10.2%.
Same read-out and setting: the value for `COc1cc(Cc2cnc(N)nc2N)cc(OCCCS(=O)(=O)O)c1OC` was 2.33%; that for `NC12CC3CC(CC(C3)C1)C2` was 5.42%; that for `CCN(CCCNc1nc(=S)[nH]c2cc(OC)c(OC)cc12)c1ccccc1` was -1.25%.
Same read-out and setting: the value for `O=C(NCCc1cccc(F)c1)c1cc(Br)cc(N2CCN(c3ccncc3)CC2)c1` was 5.57%; that for `CCCOc1ccc2ccccc2c1CNCCCCCCNCc1c(OCCC)ccc2ccccc12` was 1.04%.
With `Cc1cc(N[C@@H](CC(C)C)C(=O)NCc2cccc(F)c2)nc(NCCc2ccc(F)cc2)n1`, the inhibition was 7.16%.
With `Cc1ccc(C2(C)CN(CCCOc3cccc(-c4ccc(C(=O)NC(C)C)cc4)c3)CCO2)cc1` (stereo not given), the inhibition came out at 4.27%.
The same measure, in the same setting: the value for `CCCS(=O)(=O)c1nc(S(=O)(=O)c2ccc(Cl)cc2)c(N2CCCCC2)s1` was 0.19%.
On the same count and under the same terms, the value for `O=C(/C=C/c1ccc(Cl)c(Cl)c1)NCCCCCN1CCC(NC(=O)Nc2ccc(Br)cc2)CC1` was -0.06%.
The same measure, in the same setting: as for `CCCCNCc1ccc(-c2nc(CN(CCCN3CCN(C)CC3)C(=O)Nc3cccc(Cl)c3)cs2)cc1`, the figure is 9.93%; as for `O=C(Nc1ccc(OC2CCN(Cc3ccccc3)CC2)c(Cl)c1)c1ccsc1`, 2.35%; as for `c1ccc(C23NC(=Nc4nc5ccccc5[nH]4)NC2(c2ccccc2)NC(=Nc2nc4ccccc4[nH]2)N3)cc1` (stereo not given), 3.18%.
In the case of `CC(CCCCCC(=O)Nc1ccc(CC(C)NCCc2cccc(Cl)c2)cc1)NCCc1cccc(Cl)c1` (stereo not given), the inhibition amounted to 10.6%.
Turning to `Cc1ccc(-c2ccc3c(c2)C=C(C(=O)NC2CCN(CCNC(=O)c4cccc(C(F)(F)F)c4)CC2)CCC3)cc1`, the inhibition is 7.43%.
The same measure, in the same setting: the value for `COc1ccc2ncc(F)c([C@@H](O)CN3CCC(NCc4cc5c(cn4)OCS5)CC3)c2c1` was 1.41%; that for `CC(CN(C)C)C(=O)Nc1ccc(-c2cccc(-c3nc4cc(C(F)(F)F)ccc4[nH]3)c2)cc1` (stereo not given) was 1.89%; that for `CCCc1cc(OC)c(CC2c3cc(O)c(Cl)cc3C(c3ccccc3)CN2C)cc1OC` (stereo not given) was 1.11%.
Still for that read-out and setting: as for `COc1cc(Cc2c(C)nc3nc(N)nc(N)c3c2C)c(Br)c(OC)c1OC`, the figure is 8.22%.
On the same count and under the same terms, as for `NC(=O)c1ccsc1NC(=O)CNC(c1ccccc1)c1ccccc1`, the figure is 3.09%.
Consider `COc1cc2nc(NCc3ccc(S(N)(=O)=O)cc3)nc(Nc3ccc(Oc4ccccc4)cc3)c2cc1OC`, for which the inhibition is 4.39%.
The same measure, in the same setting: as for `Fc1ccc2[nH]c(-c3cccc(-c4cccc(CNCc5cnn(-c6ccccc6)n5)c4)c3)nc2c1`, the figure is 8.75%; as for `N=C(Cc1ccc(Cl)cc1)NCCN1CCCCCC1`, 7.11%; as for `Cc1cccc2nc(-c3ccc(-c4cccc(C(=O)N5CCCCC5C(C)O)c4)s3)[nH]c12` (stereo not given), 2.52%.
With `COc1cccc(-c2ccc3c(-c4ccc(F)cc4)cnc(N)c3c2)c1`, the inhibition stood at 4.32%.
As to `CN1CCCc2ccc(NC(=O)Nc3ccc(Cl)c(Cl)c3)cc2C1`, the inhibition was -0.84%.
Same read-out and setting: as for `CCCc1cc(Cc2cnc(N)nc2N)ccc1OCCCCCC(=O)OCC`, the figure is -1.27%.
On the same count and under the same terms, the value for `Cc1cccc2nc(-c3ccc(-c4cccc(CN5CCCCC5)c4)s3)[nH]c12` was 5.12%.
As to `COc1ccc2nccc(N3CCC(NCCNS(=O)(=O)c4ccc5c(c4)NC(=O)CS5)C3)c2n1` (stereo not given), the inhibition was -1.18%.
On the same count and under the same terms, as for `CN(C)CCN(C)Cc1nc(-c2ccc3c(Nc4ccc(Oc5ccccc5)cc4)ccnc3c2)cs1`, the figure is 3.38%; as for `CCN1C(c2ccc(Cl)cc2)C(CNCc2ccccc2O)CC1(C)CO` (stereo not given), 7.62%.
Still for that read-out and setting: the value for `COc1ccc(NC(=O)[C@H](Cc2ccccc2)Nc2cc(C)nc(NCCc3ccccc3OC)n2)cc1` was -1.38%; that for `COc1cc(-n2cnc3cc(-c4ccc([N+](=O)[O-])cc4)sc3c2=O)ccc1OCCN1CCCC1` was 20%; that for `CC(=O)c1ccc2nc[nH]c(=O)c2c1` was 96.3%.
As for `CN(C)CCCN(C)C(=O)c1cc2cc(-c3ccccc3)ccc2n1S(=O)(=O)c1ccccc1`, the inhibition is -2.36%.
Regarding `COc1c(C2CCN(CCCCNC(=O)c3ccc(C)c(-c4ccc(C(F)(F)F)cc4)c3)CC2)ccc2c1CCCC2`, the inhibition is -1.46%.
On the same count and under the same terms, as for `O=c1[nH]c2ccc(Nc3nccc(NCCc4ccccc4)n3)cc2[nH]1`, the figure is 4.94%; as for `CCN(C)C(=O)n1ncc2c3c(N)nc(N)nc3ccc21`, 4.56%.
